# Where a name gives a salt, the structure may show the parent alone.
# Assays:
# Settings in all cases: 20 µM; incubation time: 27 h, anaerobic, 37 °C;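 for the amine columns active = adjusted P below 0.05 in both replicates with a change the same way and a mean fold change under 0.8 or over 1.25; inactive = the rest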
# [1] = test system: Clostridium sporogenes DSM 1664; assay: growth (OD595) fold change vs plate DMSO controls (fold change (ratio)); higher = more growth
# In short: (§1)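 Growth is the fold change relative to the median of plate DMSO controls. Readings came from anaerobic mGAM cultures in 96-well plates grown for 27 h at 37 °C and read at 595 nm. They were blank-subtracted, corrected for compound background with 20 µM compound solutions in water, and converted to OD with a calibration factor of 5. Values are means of 2 biological replicates, and fold changes above 1.5 were set to NA.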
# Escherichia coli IAI1 [2] = assay: as above
# In short: as §1
# [3] = test system: Klebsiella aerogenes DSM 30053; assay: as above
# In short: as §1
# [4] = test system: Ruminococcus gnavus DSM 108212; assay: as above
# In short: as §1
# [5] = test system: Klebsiella aerogenes DSM 30053; assay: fold change of Histamine concentration vs plate DMSO controls (fold change (ratio)); higher = more amine produced, active = hit call of the paper (significant change in both replicates, either direction)
# In short: (§2)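 Extracts of whole anaerobic mGAM cultures were analysed for amines by LC–triple-quadrupole MS with dynamic MRM and external calibration curves, with drift corrected within batch. Four gut strains were grown at 37 °C for 27 h in 80 µL wells with compounds at 20 µM final, sweeteners at 50 µM final. Each value expresses fold change over plate DMSO controls. The average of 2 biological replicates is shown.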
# [6] = test system: Clostridium sporogenes DSM 1664; assay: fold change of Tryptamine concentration vs plate DMSO controls (fold change (ratio)); higher = more amine produced, active = hit call of the paper (significant change in both replicates, either direction)
# In short: as §2
# [7] = test system: Ruminococcus gnavus DSM 108212; assay: as above
# In short: as §2
# Escherichia coli IAI1 [8] = assay: fold change of Putrescine concentration vs plate DMSO controls (fold change (ratio)); higher = more amine produced, active = hit call of the paper (significant change in both replicates, either direction)
# In short: as §2
# [9] = test system: Klebsiella aerogenes DSM 30053; assay: as above
# In short: as §2
# Escherichia coli IAI1 [10] = assay: fold change of Cadaverine concentration vs plate DMSO controls (fold change (ratio)); higher = more amine produced, active = hit call of the paper (significant change in both replicates, either direction)
# In short: as §2
# [11] = test system: Klebsiella aerogenes DSM 30053; assay: as above
# In short: as §2
# [12] = test system: Ruminococcus gnavus DSM 108212; assay: fold change of 2-Phenylethylamine concentration vs plate DMSO controls (fold change (ratio)); higher = more amine produced, active = hit call of the paper (significant change in both replicates, either direction)
# In short: as §2
Structure (SMILES),growth [1],growth (Escherichia coli IAI1 [2]),growth [3],growth [4],fold change of Histamine concentration [5],fold change of Tryptamine concentration [6],fold change of Tryptamine concentration [7],fold change of Putrescine concentration (Escherichia coli IAI1 [8]),fold change of Putrescine concentration [9],fold change of Cadaverine concentration (Escherichia coli IAI1 [10]),fold change of Cadaverine concentration [11],fold change of 2-Phenylethylamine concentration [12]
O=[N+]([O-])/N=C1\NCCN1Cc1ccc(Cl)nc1,1.04,0.975,0.996,0.979,0.986 (inactive),1.01 (inactive),0.989 (inactive),0.964 (inactive),0.998 (inactive),0.98 (inactive),0.998 (inactive),1 (inactive)
Nc1c(Cl)c(F)nc(OCC(=O)O)c1Cl,0.964,1.01,1.05,1.03,0.96 (inactive),1.03 (inactive),1.04 (inactive),0.986 (inactive),0.955 (inactive),0.95 (inactive),1.01 (inactive),1.05 (inactive)
O=S(=O)(c1ccc(O)cc1)c1ccc(O)cc1 [Bisphenol S],1.08,1.02,0.994,1.04,0.949 (inactive),1.04 (inactive),0.941 (inactive),0.883 (inactive),0.939 (inactive),0.961 (inactive),0.998 (inactive),0.946 (inactive)
CCOC(=O)OC1=C(c2cc(C)ccc2C)C(=O)N[C@]12CC[C@@H](OC)CC2,0.93,1.02,0.993,0.921,1.01 (inactive),0.974 (inactive),1.02 (inactive),1 (inactive),1 (inactive),0.963 (inactive),1 (inactive),1.04 (inactive)
O=C(CCCN1CCC2(CC1)C(=O)NCN2c1ccccc1)c1ccc(F)cc1 [Spiperone],0.864,0.96,0.968,0.921,1.01 (inactive),0.991 (inactive),1.01 (inactive),1.02 (inactive),1.01 (inactive),1.01 (inactive),0.998 (inactive),1.04 (inactive)
C[C@@H]1C[C@@H]([C@H](O)CC2CC(=O)NC(=O)C2)C(=O)[C@@H](C)C1 [Cycloheximide],1.17,0.978,0.995,1.25,1.08 (inactive),0.956 (inactive),1.01 (inactive),1.06 (inactive),1.03 (inactive),1.01 (inactive),0.998 (inactive),0.95 (inactive)
CC(C)(C)C(O)(CCc1ccc(Cl)cc1)Cn1cncn1 (configuration not stated),0.978,1.03,1.01,1.02,0.981 (inactive),1.24 (inactive),1.07 (inactive),0.998 (inactive),1.03 (inactive),1.01 (inactive),1.03 (inactive),1.15 (inactive)
CN1COCN(Cc2cnc(Cl)s2)/C1=N\[N+](=O)[O-],0.973,1.02,1,0.969,1.01 (inactive),0.906 (inactive),0.912 (inactive),1.03 (inactive),1.01 (inactive),1.03 (inactive),0.993 (inactive),0.88 (inactive)
CN(C)C(=O)Oc1cccc([N+](C)(C)C)c1 [Neostigmine bromide],0.939,0.975,1.01,0.886,0.992 (inactive),1.07 (inactive),1.03 (inactive),0.992 (inactive),0.998 (inactive),1.02 (inactive),1 (inactive),1.01 (inactive)
O=C(O)CNCP(=O)(O)O,0.851,1.02,0.976,0.965,1.03 (inactive),0.931 (inactive),0.98 (inactive),0.961 (inactive),1.02 (inactive),0.991 (inactive),1.03 (inactive),0.966 (inactive)
CNCC(O)c1ccc(O)cc1 (configuration not stated) [Synephrine],1.04,1.09,1.01,0.887,1.02 (inactive),0.997 (inactive),1.05 (inactive),1.11 (inactive),0.982 (inactive),0.997 (inactive),0.989 (inactive),1.09 (inactive)
COc1cc2c(c(OC)c1OC)-c1ccc(OC)c(=O)cc1[C@@H](NC(C)=O)CC2 [Colchicine],0.992,1.02,0.975,1.16,1.06 (inactive),1.02 (inactive),0.889 (inactive),1.04 (inactive),1.02 (inactive),1.04 (inactive),0.983 (inactive),0.829 (inactive)
CC[C@H](C)[C@H]1O[C@]2(C=C[C@@H]1C)C[C@@H]1C[C@@H](C/C=C(\C)[C@@H](O[C@H]3C[C@H](OC)[C@@H](O[C@H]4C[C@H](OC)[C@@H](O)[C@H](C)O4)[C@H](C)O3)[C@@H](C)/C=C/C=C3\CO[C@@H]4[C@H](O)C(C)=C[C@@H](C(=O)O1)[C@]34O)O2.CO[C@H]1C[C@H](O[C@H]2[C@H](C)O[C@@H](O[C@@H]3/C(C)=C/C[C@@H]4C[C@@H](C[C@]5(C=C[C@H](C)[C@@H](C(C)C)O5)O4)OC(=O)[C@@H]4C=C(C)[C@@H](O)[C@H]5OC/C(=C\C=C\[C@@H]3C)[C@]54O)C[C@@H]2OC)O[C@@H](C)[C@@H]1O,1.09,1.01,1.05,1.05,0.985 (inactive),0.855 (inactive),0.906 (inactive),0.989 (inactive),0.99 (inactive),0.968 (inactive),0.996 (inactive),0.885 (inactive)
CCN[C@@H](C)Cc1cccc(C(F)(F)F)c1 [Dexfenfluramine hydrochloride],1.03,1.05,1.1,0.954,0.833 (inactive),1.28 (inactive),1.07 (inactive),1.02 (inactive),0.95 (inactive),0.869 (inactive),1.06 (inactive),1.16 (inactive)
CCc1cnc(C2=NC(C)(C(C)C)C(=O)N2)c(C(=O)O)c1 (configuration not stated),1,1.06,0.985,1.09,1 (inactive),0.954 (inactive),1.01 (inactive),1.03 (inactive),1.02 (inactive),0.991 (inactive),0.993 (inactive),0.984 (inactive)
O=C(NC(=O)c1c(F)cccc1F)Nc1ccc(OC(F)(F)C(F)OC(F)(F)F)c(Cl)c1 (configuration not stated),0.972,1.03,1.01,0.995,0.951 (inactive),0.981 (inactive),1.01 (inactive),1.01 (inactive),0.928 (inactive),0.872 (inactive),1.01 (inactive),0.957 (inactive)
CNC(=O)/C=C(\C)OP(=O)(OC)OC,1.06,1.01,1.01,0.948,1.01 (inactive),1.05 (inactive),0.985 (inactive),0.968 (inactive),0.986 (inactive),1.05 (inactive),0.998 (inactive),1.06 (inactive)
C[C@@H]1[C@@H](c2ccc(Cl)cc2)SC(=O)N1C(=O)NC1CCCCC1,1.01,1.08,1.07,1,0.918 (inactive),0.989 (inactive),0.913 (inactive),0.955 (inactive),1.03 (inactive),0.972 (inactive),1.02 (inactive),0.882 (inactive)
Cc1cccc(C)c1NC1=NCCCS1 [Xylazine],1.16,0.985,0.959,0.87,1.09 (inactive),1.01 (inactive),1 (inactive),1.03 (inactive),1.02 (inactive),0.991 (inactive),0.993 (inactive),1 (inactive)
CO/C=C(/C(=O)OC)c1ccccc1Oc1cc(Oc2ccccc2C#N)ncn1,0.938,0.996,1.01,0.966,0.996 (inactive),1.02 (inactive),1.01 (inactive),1.04 (inactive),0.994 (inactive),0.962 (inactive),0.992 (inactive),1.01 (inactive)
CNC(=O)CSP(=S)(OC)OC,0.992,1.06,1,0.99,1.07 (inactive),1.01 (inactive),1.13 (inactive),0.998 (inactive),0.888 (inactive),1.01 (inactive),1.12 (inactive),1.43 (inactive)
CC[C@@]1([C@@H]2O[C@@H]([C@H]3O[C@@](O)(CO)[C@H](C)C[C@@H]3C)C[C@@H]2C)CC[C@H]([C@]2(C)CC[C@]3(C[C@H](O)[C@@H](C)[C@@H]([C@@H](C)[C@@H](OC)[C@H](C)C(=O)O)O3)O2)O1 [Monensin sodium salt],0.0614,1.09,1,0.204,0.975 (inactive),0.0398 (active),0.0682 (active),1.09 (inactive),1 (inactive),0.966 (inactive),0.999 (inactive),0.0948 (active)
CC1(C)CON(Cc2ccccc2Cl)C1=O,0.972,0.994,0.994,0.976,1.02 (inactive),1.02 (inactive),1.01 (inactive),1.01 (inactive),1 (inactive),1.02 (inactive),0.986 (inactive),0.993 (inactive)
CCn1cc(C(=O)O)c(=O)c2cc3c(cc21)OCO3 [Oxolinic acid],0,0.0401,0.348,0.896,0.275 (active),0.0614 (active),1 (inactive),0.59 (active),1.08 (inactive),0.227 (active),0.976 (inactive),0.959 (inactive)
C[C@@H]1CC[C@H]2[C@@H](C)C(=O)O[C@@H]3O[C@@]4(C)CC[C@@H]1[C@]32OO4 [Artemisinin],0.953,0.972,1.02,1.13,1.01 (inactive),1.02 (inactive),1.03 (inactive),1.01 (inactive),1.01 (inactive),0.966 (inactive),1.01 (inactive),1.03 (inactive)
CCN(C(C)=O)c1cccc(-c2ccnc3c(C#N)cnn23)c1 [Zaleplon],1.07,0.995,1.05,1.05,0.987 (inactive),0.972 (inactive),1.02 (inactive),1.03 (inactive),0.992 (inactive),1.02 (inactive),1.01 (inactive),1.04 (inactive)
